Assay outcomes from PubChem.
Anthrax LF inh2 = anthrax lethal factor protease inhibition; P15917; multiplex microsphere protease cleavage assay, LF; inhibition, % at 10 µM; 360,000 compounds, 0.12% hits; AID 588501
FBA Mtb inh = Mtb fructose-bisphosphate aldolase inhibition; purified M. tuberculosis FBA, fluorescence read-out; 360,000 compounds, 2.3% hits; inhibition, % at 1 µM; P9WQA3; in the data active = inhibition above about 27%
Target sequence (P9WQA3 whole entry, looked up): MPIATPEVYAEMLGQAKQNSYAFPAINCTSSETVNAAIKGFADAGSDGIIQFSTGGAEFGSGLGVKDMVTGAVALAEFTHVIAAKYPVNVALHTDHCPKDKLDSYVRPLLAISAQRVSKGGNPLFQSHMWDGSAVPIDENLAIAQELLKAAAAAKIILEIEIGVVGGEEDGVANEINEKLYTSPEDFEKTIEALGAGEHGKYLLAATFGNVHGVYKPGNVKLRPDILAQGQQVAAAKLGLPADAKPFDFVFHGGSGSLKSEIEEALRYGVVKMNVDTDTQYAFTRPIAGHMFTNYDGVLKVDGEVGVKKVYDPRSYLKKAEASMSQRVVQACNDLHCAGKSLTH
BoNT A protease = blocks Botulinum neurotoxin A light chain protease | inhibition, % at 10 µM | AID 588499 | multiplex microsphere protease substrate cleavage, flow cytometry | 360,000 compounds, 0.17% hits
BoNT F protease = inhibitors of Botulinum neurotoxin F light chain protease. Multiplex microsphere protease cleavage assay, flow cytometry. 360,000 compounds, 0.22% hits. inhibition, % at 10 µM; in the data active = inhibition above about 35%, passing the limit was not always enough; inconclusive = no clear call, values can overlap the other calls
GDH-TPI counter = counter-screen for M. tuberculosis FBA inhibitors: GDH-TPI coupled enzymes | GDH-TPI coupled enzyme counterscreen, NADH absorbance | inhibition, % at 4.8 µM | 360,000 compounds, 1.2% hits; in the data active = inhibition above about 30%
Autofluor counter = counter-screen for toxin protease inhibitors: compound fluorescence; 360,000 compounds, 3.1% hits; fluorescence intensity (concentration not given with the values); compound autofluorescence counterscreen, microsphere flow cytometry; active compounds read high; in the data active = fluorescence intensity above about 16000; inconclusive = no clear call, values can overlap the other calls
Hits are given with their value; i = inactive; ? = inconclusive; nt = no result shown; + = active, no number. Shown are actives, neighbours in structure and some others; about 6.7% of the full set was active somewhere. Rule as the data show it, unless noted: active = inhibition above about 30%; inconclusive = no clear call, values can overlap the other calls; inactive = below that.

SMILES	Anthrax LF inh2	FBA Mtb inh	BoNT A protease	BoNT F protease	GDH-TPI counter	Autofluor counter
COc1cc(/C=N/NC(=O)c2sc(N)c(C#N)c2C)ccc1O	i	i	i	i	61	i
COc1ccc(-n2c(-c3ccco3)n[nH]c2=S)cc1	i	i	i	i	i	22219
COC(=O)[C@@]1(C)[C@H]2C(=O)N(C)C(=O)[C@H]2[C@H]2CN(C)C(=NC3CCCCC3)N21	i	i	i	i	i	i
C#CCNC(=O)C1=C[C@H](c2ccc(C#C)cc2)C[C@H](OCc2ccc(CO)cc2)O1	i	i	i	i	i	i
CCNS(=O)(=O)c1ccc(CCC(=O)N2CCN(Cc3ccccc3)CC2)cc1	i	i	i	?	i	i
Cc1ccc(NC(C)c2cc(Cl)ccc2O)cc1 (stereo not drawn)	i	i	?	i	i	21916
C/C(=C\c1cccs1)C(=O)c1c(C)cc(C)[nH]c1=O	i	i	i	i	53	i
COc1ccc(C(=O)OCCN=C2NS(=O)(=O)c3ccccc32)cc1OC	i	i	i	i	i	21489
Cn1c(=O)c(=O)n(C)c2cc(S(=O)(=O)N3CCCCCC3)ccc21	i	i	?	i	i	19386
CN(Cc1ccccc1)S(=O)(=O)c1ccc(OCC(=O)NCc2ccncc2)cc1	i	i	i	i	i	i
CC(=O)c1c(C)oc2ccc(O)c(CN3CCOCC3)c12	i	i	i	i	i	i
CCCNC(=O)CS(=O)(=O)Cc1nc(-c2cccc(OC)c2)oc1C	i	i	i	i	i	i
Cc1cc(C)nc(N2N=C(C(C)(C)C)CC2=O)n1	i	i	?	i	i	23425
COc1ccc(NC(=O)NC23CC4CC(CC(C4)C2)C3)cc1OC	i	i	i	i	i	i
O=C(CCC1CCCCC1)Nc1ccccc1-c1ccccc1	i	i	?	i	i	21102
CC(C)Cc1nc(N2CCN(C(=O)c3ccco3)CC2)c(C#N)c2c1CCCC2	i	i	i	i	i	i
COc1nn(CC(=O)N2N=C(C)CC2(O)C(F)F)cc1[N+](=O)[O-] (stereo not drawn)	i	i	i	i	i	i
COC(=O)C1=CN(Cc2ccccc2)C=C(C(=O)OC)C1c1ccc(OC)c(OC)c1	i	i	i	i	i	i
Cc1cc(NC(=O)c2cc(-c3cccc(Cl)c3)on2)no1	i	i	i	i	i	i
C=CCn1c(-c2cccnc2Cl)nc2cc(Cl)c(Cl)cc21	i	i	i	i	i	i
CCOc1cc(NC(=S)NCC2CCCO2)c(OCC)cc1NC(=O)c1ccc(C)cc1 (stereo not drawn)	i	i	i	i	i	i
O=[N+]([O-])c1cc(Br)c(O)c(/C=N/Nc2nnnn2-c2cccc3ccccc23)c1	i	i	i	i	i	22718
CO/N=C/C(C(C)=O)C(=O)Nc1ccc(Cl)cc1Cl (stereo not drawn)	i	i	i	i	i	i
Nn1c(-c2ccc(F)cc2)nc2ccccc2c1=O	i	i	i	i	i	i
OCc1ccccc1NC(=S)Nc1cccnc1	i	i	i	i	i	25402
SMILES	Anthrax LF inh2	FBA Mtb inh	BoNT A protease	BoNT F protease	GDH-TPI counter	Autofluor counter
CC1CCCN(c2nc3c(c(=O)n(C)c(=O)n3C)n2CCSc2nc3ccccc3s2)C1 (stereo not drawn)	i	i	i	i	i	20318
COc1cc(C2CC(=O)N(CC(=O)NCc3ccco3)c3ccccc3S2)cc(OC)c1OC (stereo not drawn)	i	i	i	i	i	24105
CCN(CC)c1ccc(N=Cc2c(O)[nH]c(=O)[nH]c2=O)cc1	i	i	i	?	35.0	i
O=C(Nc1ccccn1)Nc1ccccc1[N+](=O)[O-]	i	i	i	i	i	i
CCCCNC(=O)Cn1nnc(-c2ccccc2)c1COc1ccc(C(C)=O)cc1	i	i	i	i	i	i
O=C1CN(c2nc3nonc3nc2N2CCCCC2)CCN1	i	i	i	i	35.4	i
CCOc1ccc(CCNC(=O)CS(=O)Cc2nc(-c3ccccc3C)oc2C)cc1OCC (stereo not drawn)	i	i	i	i	i	20576
O=C(C[C@H]1C[C@H](C(=O)N2CCOCC2)[C@@]2(CCC3CCCC3)c3[nH]c4cc(-c5ccco5)ccc4c3CCN2C1=O)NCCN1CCOCC1	i	40.5	i	i	i	i
